Measured values published in PubChem BioAssay (Tox21).
Results filed as inconclusive are left out. Entries that show only a call come without a potency. A number with no mark means an inactive call. Activity calls are given as the source filed them. Calls follow the shape of the dose curve; as a rule, active = well fitted cell-killing curve with a large enough effect in the repeat runs; inconclusive = weak or mixed curves; inactive = flat fitted curve, though single readings scatter.

experiment: qHTS assay to identify small molecule antagonists of the estrogen related receptor (ERR) signaling pathway from Tox21 library - cell viability counter screen (AID 1224834); settings: ERR reporter cells viability, CellTiter-Fluor, 17.5 h; series mostly up to 92.4 µM; also: nearly all actives have a fitted effect of over 30% in size
How it was run: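 ERR cells, 2,000/well; 6 h settle at 37 C/5% CO2; pin-tool compound transfer in DMSO; 17.5 h at 37 C; CellTiter-Fluor, 30 min; fluorescence intensity.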
Potency is read from the fitted curve at half-maximal effect.

| Structure (SMILES) | Potency | viability change, negative = cytotoxic |
| --- | --- | --- |
| CC(=O)c1ccc2ccccc2c1 | inactive |  |
| CCCCc1nc(Cl)c(CO)n1Cc1ccc(-c2ccccc2-c2nn[nH]n2)cc1 | inactive |  |
| NO | inactive |  |
| COC(=O)Nc1ccc(Cl)c(Cl)c1 | inactive |  |
| NC(=O)N1c2ccccc2CC(=O)c2ccccc21 | inactive |  |
| CC1=CC(=O)[C@H]2C[C@@H]1C2(C)C | inactive |  |
| CC(C)(N)C#N | inactive |  |
| O=C(O)c1cn(C2CC2)c2cc(N3CCNCC3)c(F)cc2c1=O | inactive |  |
| O=S(=O)(O)c1cccc2ccccc12 | inactive |  |
| CC1=NN(c2cc(S(=O)(=O)O)ccc2Cl)C(=O)C1N=Nc1ccccc1 (stereo not given) | 48.6 µM (active) |  |
| COc1c(N2CCNC(C)C2)c(F)cc2c(=O)c(C(=O)O)cn(C3CC3)c12 (stereo not given) | inactive |  |
| CC(=O)OCC(=O)[C@@]1(O)[C@H](C)C[C@H]2[C@@H]3CCC4=CC(=O)C=C[C@]4(C)[C@@]3(F)[C@@H](O)C[C@@]21C | inactive |  |
| Nc1ccccn1 | inactive |  |
| CCC(C)(CN(C)C)OC(=O)c1ccccc1 (stereo not given) | inactive |  |
| NC(N)=NCCN1CCCCCCC1 |  | 1.48% [at 0.349 µM] |
| O=C(O)CNC(=O)c1ccc(CO)o1 | inactive |  |
| Cc1ccc(C(=O)Nc2ccc(S(=O)(=O)O)c3cc(S(=O)(=O)O)cc(S(=O)(=O)O)c23)cc1NC(=O)c1cccc(NC(=O)Nc2cccc(C(=O)Nc3cc(C(=O)Nc4ccc(S(=O)(=O)O)c5cc(S(=O)(=O)O)cc(S(=O)(=O)O)c45)ccc3C)c2)c1 | inactive |  |
| CCCCS(=O)(=O)N[C@@H](Cc1ccc(OCCCCC2CCNCC2)cc1)C(=O)O | inactive |  |
| COc1ccnc(CS(=O)c2nc3cc(OC(F)F)ccc3[nH]2)c1OC (stereo not given) | inactive |  |
| NC(CCC(=O)O)C(=O)O (stereo not given) | inactive |  |
| CC1(C)[C@@H]2CC[C@@]1(C)[C@H](O)C2 | inactive |  |
| CC(=O)c1ccccc1[N+](=O)[O-] | inactive |  |
| c1ccc2sc(SN3CCOCC3)nc2c1 | inactive |  |
| CCOC(=O)COc1cc(-n2ncc(C(F)(F)F)c(C)c2=O)c(F)cc1Cl | inactive |  |
| CCN[C@H]1C[C@H](C)S(=O)(=O)c2sc(S(N)(=O)=O)cc21 | inactive |  |
| COc1cc(-c2ccc(=O)[nH]n2)ccc1OC(F)F | inactive |  |
| CCN1CCOCC1 | inactive |  |
| C[C@H]1[C@H](NC(=O)/C(=N/OC(C)(C)C(=O)O)c2csc(N)n2)C(=O)N1S(=O)(=O)O (stereo in doubt) | inactive |  |
| Cc1c(N)c(=O)n(-c2ccccc2)n1C | inactive |  |
| C[N+](C)(CCOc1ccccc1)Cc1cccs1 | inactive |  |
